Lassa entry inh: inhibitors of Lassa virus binding or cell entry; Lassa virus pseudotype entry inhibition, cell reporter; Potency, µM (doses to about 37.9 µM), for the others: at the top dose activity change, negative = inhibition, usual class: inhibitors; 300,000 compounds, 1.2% hits; AID 540256; calls by dose curve; tested in HEK293 cells; also: potency is read from the fitted curve at half-maximal effect; nearly all actives have a fitted effect of over 50% in size
VACV mCherry inh: vaccinia inhibition (mCherry reporter). 310,000 compounds, 0.63% hits. AID 720579. Vaccinia virus mCherry reporter infection, fluorescence. Potency, µM (highest dose often 36.5 µM), without a hit: at the top dose activity change, negative = inhibition, usual class: inhibitors; calls by dose curve; tested in A549 cells; also: potency is read from the fitted curve at half-maximal effect; nearly all actives have a fitted effect of over 35% in size
MARV entry inh: inhibitors of Marburg virus binding or cell entry | AID 540276 | Potency, µM (doses to about 37.8 µM), for inactives: at the top dose activity change, negative = inhibition, actives largely listed as inhibitors | 300,000 compounds, 1.8% hits | Marburg virus pseudotyped entry inhibition, cell reporter; calls by dose curve; tested in HEK293 cells; also: potency is read from the fitted curve at half-maximal effect
Vaccinia Venus: vaccinia inhibition (Venus reporter) | Potency, µM (titrated, usually from 36.5 µM), inactives show at the highest dose activity change, negative = inhibition, usual class: inhibitors | 330,000 compounds, 0.46% hits | Vaccinia virus Venus reporter expression, fluorescence; calls by dose curve; tested in A549 cells; also: potency is read from the fitted curve at half-maximal effect; nearly all actives have a fitted effect of over 30% in size
FMDV inh: foot and mouth disease virus antiviral activity. FMDV antiviral cell-based qHTS. Potency, µM (titrated, usually from 57.9 µM), for inactives: top-dose activity change, negative = inhibition, hits mostly inhibitors. 410,000 compounds, 1.2% hits; calls by dose curve; tested in HEK293T cells; also: read-out not given here; potency is read from the fitted curve at half-maximal effect; nearly all actives have a fitted effect of over 45% in size
HCMV inh: blocks human cytomegalovirus replication | HFF cells, HCMV-luciferase reporter, 72 h; hits give low values | activity change, negative = inhibition, % at 57.5 µM | 410,000 compounds, 4.5% hits | AID 1259415; in the data active = activity change below about -60%; inconclusive = no clear call, values can overlap the other calls; inactive = above about -39%
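Inhibition of viral replication was scored as loss of reporter luminescence in HFFs infected with HCMV-luciferase (MOI 1 PFU/cell) for 72 h; compounds tested at 2 doses, normalized to buffer and Salinomycin controls.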
* marks the source's active call; other numbers are inactive results; i = inactive; ? = inconclusive; . = no result given; + = active, no number; ! = not confirmed by another sample; [ ] = remark or other dose. Most compounds without a hit are left out; they make up all but 6.5% or so of the library. % is scaled to controls: 0 for no effect and ±100 for the full control effect.

SMILES	Lassa entry inh	VACV mCherry inh	MARV entry inh	Vaccinia Venus	FMDV inh	HCMV inh
O=C(NCC(c1cccnc1)N1CCc2ccccc21)c1ccc(F)cc1 (configuration not stated)	?	-22%	.	-23%	-28%	-7
CCC1Sc2ccc(S(=O)(=O)Nc3ccc(OC)c(OC)c3)cc2NC1=O (configuration not stated)	?	-11%	?	-11%	-21%	-76*
CN(C)S(=O)(=O)c1cccc(NC(=O)CSc2nc3c(cc2C#N)C(=O)CC(C)(C)C3)c1	?	?	?	?	20µM*	-80*
CCOc1ccc(CNC(=O)c2ccc3c(c2)nc2n3CCCCC2)cc1	?	-12%[7.34 µM]	.	-8%[7.34 µM]	28%	27
Cc1cccc(Cn2cc(/C=C/[N+](=O)[O-])c3ccccc32)c1	?	.	?	.	?	-99*
COc1ccccc1C(=O)Nc1nc(-c2ccc(S(=O)(=O)N3CCOCC3)cc2)cs1	3.7µM*	.	7.3µM*	.	3.2µM*	-95*
Cn1c(SCCOc2ccccc2F)nc2ccccc2c1=O	3%	-12%	3.5µM*	-16%	40µM*	?
CS(=O)(=O)N1CCN(c2ccnc3cc(Cl)ccc23)CC1	-13%[46.1 µM]	i	5%	-14%	-14%	-3
COc1ccc(-c2cn(-c3ccccc3)c3[n+]2CCS3)cc1	?	-2%	?	-18%	?	-100*
CCN(CC)S(=O)(=O)c1cc(-c2ccc(=O)n(C(C)C(=O)Nc3cccc(C#N)c3)n2)ccc1C (configuration not stated)	-13%[46.1 µM]	-1%	-29%[46.1 µM]	-16%	-9%	-12
Cc1noc(C)c1C(=O)Nc1nc(-c2ccc([N+](=O)[O-])cc2)cs1	-4%	i	-9%	-10%	?	-62*
CN1CCN(c2ncc3c(n2)CCN(Cc2ccccc2Cl)C3)CC1	-6%[46.1 µM]	-14%	.	-26%	-4%	-9
O=C(NCc1ccccc1)c1cc2sccc2n1Cc1ccc(Cl)cc1	11%[46.1 µM]	-2%	-11%[46.1 µM]	-3%	-1%	.
Cc1cccc(-c2nnc(C3CCN(S(=O)(=O)c4cccc(Cl)c4)CC3)o2)c1	-12%[46.1 µM]	-12%	?	-14%	2%	-94*
Cc1cc(-c2ccc(S(=O)(=O)Nc3ccc(Cl)cc3)cc2)on1	-17%[46.1 µM]	-5%	.	-27%	17%	0
Fc1ccccc1COc1ccc(/C=N/NC(=S)NCc2ccccc2)cc1	?	.	-4%	.	-10%	-17
CC(NC(=S)Nc1ccc(OC(F)F)c(Cl)c1)C(C)(C)C (configuration not stated)	?	-24%	?	?	-3%	?
Cc1ccc(Nc2nc3c(S(=O)(=O)c4ccccc4)nnn3c3ccsc23)c(C)c1	5%[46.1 µM]	i	.	-23%	3%	14
CCC1CSC(Nc2ccc(C(=O)/C=C/c3cccc(C)c3)cc2)=N1 (configuration not stated)	5%	.	?	.	-24%	-63*
CCOc1ccccc1CNC(=O)C1CCN(C(=O)N2CC(CC)Oc3ccc(C)cc32)CC1 (configuration not stated)	?	-8%	.	-9%	35µM*	16
CCCS(=O)(=O)c1nc(S(=O)(=O)c2ccc(C)cc2)c(NCCCOC(C)C)s1	?	-1%	15%[46.1 µM]	-21%	1%	16
CO/N=C/c1ccc(N2CCN(C(=O)c3ccc(Cl)cc3Cl)CC2)c([N+](=O)[O-])c1	?	.	?	.	13µM*	-98*
CN(C)CCNC(=O)COc1ccc(C23CC4CC(CC(C4)C2)C3)cc1	?	-9%	4µM*	?	-28%	-68*
Cc1ccc(S(=O)(=O)N2[C@H](c3cccc(Cl)c3)CC(=O)[C@@H]3CN(S(=O)(=O)c4ccccc4C)[C@H](c4ccc(Cl)cc4)C[C@@H]32)cc1	.	-18%	.	-26%	?	-83*
Cc1ccc(NC(=O)N(C2CCCCC2)C(C)c2cccnc2)cc1C (configuration not stated)	.	i	.	-11%	-4%	-68*
SMILES	Lassa entry inh	VACV mCherry inh	MARV entry inh	Vaccinia Venus	FMDV inh	HCMV inh
COc1ccccc1C(=O)Nc1ccnn1C1CCN(C(=O)c2ccoc2C)CC1	9%[46.1 µM]	-9%	-4%[46.1 µM]	-18%	6%	-63*
COC(=O)c1cc(CNC(=O)c2ccc3ccccc3n2)cc(NC(=O)c2cccc(OC)c2)c1	.	-8%	.	7%	-1%	.
CN(c1ccc(C(=O)NCCSC(C)(C)C)cc1)S(=O)(=O)c1ccccc1	23µM*	i	-17%	-17%	23%	-30
CC(C)c1ccc(NC(=O)CCNS(=O)(=O)c2ccc3c(c2)oc(=O)n3C)cc1	?	-6%	4%[46.1 µM]	-2%	-2%	-14
O=C(CSc1nnc(-c2ccc(F)cc2)o1)Nc1ccc(S(=O)(=O)N2CCCCCC2)cc1	?	-15%	-15%	-2%	.	-84*
COc1ccc(CCNc2nc(-c3ccc(NC(C)=O)cc3)cs2)cc1OC	?	-6%	?	-18%	25µM*	-12
COc1ccc(N=C2NC(=O)/C(=C/C=C/c3ccccc3)S2)cc1	1µM*	-17%	-9%	-12%	-1%	-40
Cc1ccc(N(C)S(=O)(=O)c2ccc(-c3cnc(C4CC4)o3)cc2)cc1	1.4µM*	?	.	-22%	-9%	?
CCc1ccccc1N(C)C(=O)c1nn(C)c2c1CSc1ccccc1-2	17%[46.1 µM]	-9%	-26%[46.1 µM]	-9%	26%	6
CCCN1C(=O)C[C@H](S(=O)(=O)c2ccccc2)[C@H]1c1ccc(C#N)cc1	.	.	.	.	.	-19
COc1ccc(OCC(=O)N2CCC(c3nc4ccccc4s3)CC2)cc1	0%[46.1 µM]	-14%	?	-14%	-43%	-30
CCCCCCCCC(c1nc2ccccc2[nH]1)N1CCN=C1c1cc2ccccc2[nH]1 (configuration not stated)	.	?	.	?	-22%	-103*
O=S1(=O)C=C(Sc2nc3ccccc3s2)c2ccccc21	?	14µM*	3.7µM*	?	5µM*	.
CCCn1c2c(c(=N)c3c1CCC3)CCCC2	?	-20%	?	-22%	?	-97*
COC(=O)CCC(=O)N(CCN(C(=O)CCC(=O)OC)c1ccccc1)c1ccccc1	-1%[46.1 µM]	-1%	-14%[46.1 µM]	-4%	-10%	-95*
CC(C)(C)c1ccc(C(=O)N2CCC(=O)N([C@H](COCc3ccccc3)Cc3ccccc3)CC2)cc1	.	2%	.	-26%	-20%	-14
CN(C)CCC=C1c2ccccc2CCc2ccccc21	9.2µM*	?	12µM*!	-16%	?	?
COc1c(C)cccc1C(=O)Nc1cccc2ccc(C)nc12	?	-10%	4%[46.1 µM]	-3%	-16%	8
C#CCNC(=O)[C@H]1C=C(OC)C(=O)C[C@H](c2ccccc2)[C@H]1C	.	.	8%[14.2 µM]	.	.	.
CCCc1cc(=O)[nH]c(Nc2cc(Cl)cc(Cl)c2)n1	?	?	?	?	?	-106*
CCC(C)NC(=O)CSc1nc2cc(S(=O)(=O)N3CCOCC3)ccc2n1CC (configuration not stated)	-2%	-16%	3%	-15%	-8%	34

Source: PubChem
